What all share (conditions): concentration: 1 μM,replicates: in singlicate; n = 1
Test [1] concerns BMX.
The test system of test [2] is BRAF.
Test [3] has as its system T1, BRK.
T1 construct: gene PTK6

Test [4] concerns BRSK1.
Test [5] concerns BRSK2.
Test [6] relates to BTK.
Test [7] deals with BUB1.
Test [8] deals with CAMK1B.
Test [9] deals with CAMK1D.
The test system of test [10] is CAMK1G.
The subject of test [11] is CAMK1.
The test system of test [12] is CAMK2A.
Test [13] concerns CAMK2B.
Test [14] has as its system CAMK2D.
Test [15] relates to CAMK2G.
For test [16], the system named is CAMK4.
The test system of test [17] is CAMKK1.
Test [18] concerns CAMKK2.
In test [19] the test system is CASK.
Test [20] relates to T2, CDC2L1.
T2 construct: gene CDK11B

Structures are written as SMILES.
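Further: KINOMEscan kinase panel screen.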

As to `COc1ccc(Nc2nccc(N3CCC(NC(=O)c4cccc(C#N)c4)C3)n2)cc1` (centres unmarked) [GSK1379730], the “%Inh” value in test [1] turned out to be 0%; in test [2] it was 0%; in test [3] it was 8%; in test [4], 0%; in [5] it was 0%; in test [6] it was 28%. In addition, the “%Inh” value worked out at 53% in test [7]; 13% in test [8]; 0% in [9]; 0% in test [10]; 0% in test [11]; 0% in [12]. The “%Inh” value turned out to be 0% in test [13]; 0% in [14]; 6% in test [15]; 0% in test [16]; 8% in test [17]; 10% in [18]. Besides, the “%Inh” value in test [19] and in [20] was 0% throughout.

Regarding `Cc1ccc(C(=O)Nc2ccc(Oc3ccc4nc(NC(=O)C5CC5)cn4c3)c(F)c2)c(=O)n1-c1ccccc1`, the “%Inh” value in test [1] worked out at 73%; in [2], 57%; in test [3], 88%; in [4] it was 0%; in test [5] it was 0%; in [6], 0%. For the same compound, the “%Inh” value in test [7], in test [8], in test [9], in test [10], in [11] and in test [12] was 0% in each case. Moreover, the “%Inh” value in test [13] came out at 0%; in test [14], 0%; in [15], 3%; in test [16] it was 10%; in [17], 11%; in test [18] it was 10%. The “%Inh” value in [19] was 12%; in test [20], 0%.

Consider `COC(=O)Nc1nc2cc(Oc3ccc(NC(=O)Nc4cc(C(F)(F)F)ccc4Cl)cc3)ccc2[nH]1.Cl` [GW697465], for which the “%Inh” value was 95.2% in test [1]; 41% in [2]; 12% in [3]; 0% in [4]; 0% in test [5]; 7% in test [6]. Further, the “%Inh” value in test [7] was 67%; in test [8] it was 0%; in test [9], 13%; in test [10], 0%; in test [11], 5%; in test [12], 0%. In addition, the “%Inh” value turned out to be 0% in test [13]; 0% in [14]; 7% in test [15]; 0% in test [16]; 2% in test [17]; 0% in [18]. Further, the “%Inh” value in test [19] and in [20] was 0% throughout.

Consider `CC(C)S(=O)(=O)N1CCN(Cc2ccc3c(c2)nc(NC(=O)c2ccsc2)n3C[C@H](O)c2ccccc2)CC1` [GW635815], for which the “%Inh” value amounted to 10% in [1]; 0% in test [2]; 8% in test [3]; 0% in test [4]; 0% in test [5]; 0% in test [6]. In addition, the “%Inh” value in [7] is 13%; in test [8], 0%; in test [9], 12%; in test [10], 19%; in test [11], 25%; in [12], 0%. Moreover, the “%Inh” value in [13] is 0%; in test [14] it was 11%; in test [15], 39%; in test [16], 0%; in [17] it was 44%; in test [18] it was 61%. The “%Inh” value was 22% in test [19] and 0% in [20].

On to `O=C(Nc1n[nH]c2cc(-c3ccco3)ccc12)C1CC1` [SB-737447], for which the “%Inh” value worked out at 0% in test [1]; 0% in test [2]; 0% in [3]; 31% in test [4]; 46% in [5]; 0% in test [6]. Moreover, the “%Inh” value turned out to be 0% in test [7]; 0% in test [8]; 0% in test [9]; 100% in [10]; 5% in test [11]; 39% in test [12]. Moreover, the “%Inh” value in [13] is given as 34%; in test [14] it was 3%; in test [15], 4%; in [16] it was 0%; in test [17], 4%; in test [18] it was 5%. In addition, the “%Inh” value in test [19] was 17%; in test [20], 0%.

Take `CN(c1ccc2c(c1)nc(NCc1ccc(F)cc1)n2C)c1ccnc(Nc2ccc(CS(C)(=O)=O)cc2)n1.Cl` [GW813244]: the “%Inh” value in test [1] was determined as 16%; in test [2], 96.8%; in test [3], 88%; in [4], 0%; in [5] it was 0%; in [6], 0%. For the same compound, the “%Inh” value stood at 50% in [7]; 0% in [8]; 0% in [9]; 22% in [10]; 0% in test [11]; 0% in test [12]. The “%Inh” value is 0% in [13]; 0% in test [14]; 1% in test [15]; 0% in test [16]; 0% in test [17]; 6% in [18]. The figures for the “%Inh” value in test [19] and in test [20] were 15% and 94.5%, respectively.

With `CC(C(=O)NC1CCN(c2ccnc(Nc3ccc(F)cc3)n2)C1)c1ccc(Cl)cc1` (centres unmarked) [GSK1379713], the “%Inh” value in test [1] is reported as 0%; in test [2] it was 0%; in [3], 0%; in test [4], 5%; in test [5] it was 0%; in [6] it was 0%. Also, the “%Inh” value in [7] turned out to be 18%; in test [8] it was 37%; in test [9], 8%; in [10], 13%; in test [11], 8%; in test [12] it was 0%. Moreover, the “%Inh” value stood at 0% in test [13]; 2% in test [14]; 26% in [15]; 0% in test [16]; 0% in test [17]; 5% in [18]. The “%Inh” value in test [19] and in test [20] was 0% each time.

On to `Cn1ccc2ncnc(Oc3ccc(NC(=O)Nc4cccc(C(F)(F)F)c4)c(F)c3)c21`, for which the “%Inh” value in [1] is recorded as 1%; in test [2], 62%; in test [3], 0%; in test [4] it was 0%; in [5], 2%; in test [6] it was 30%. Moreover, the “%Inh” value is recorded as 0% in test [7]; 0% in test [8]; 12% in test [9]; 11% in test [10]; 0% in [11]; 6% in [12]. In addition, the “%Inh” value turned out to be 8% in test [13]; 6% in [14]; 10% in test [15]; 15% in test [16]; 18% in [17]; 19% in test [18]. The “%Inh” value in test [19] is 0%; in test [20], 19%.

For `CNC(=O)c1ccccc1Nc1nc(Nc2cccc(CS(C)(=O)=O)c2)ncc1C.O=CO` [GSK1520489], the “%Inh” value in test [1] amounted to 97.2%; in test [2], 59%; in test [3], 99.7%; in [4] it was 65%; in test [5], 79%; in test [6] it was 95.4%. Moreover, the “%Inh” value in test [7] was determined as 88%; in test [8] it was 14%; in test [9], 40%; in [10] it was 29%; in test [11] it was 76%; in [12], 1%. In addition, the “%Inh” value in test [13] was 0%; in test [14] it was 16%; in [15], 34%; in [16], 0%; in [17], 88%; in test [18], 91.2%. For the same compound, the “%Inh” value in test [19] was found to be 59%; in test [20], 0%.

With `CN(c1ccccc1CNc1nc(Nc2ccc3c(c2)CC(=O)N3)ncc1C(F)(F)F)S(C)(=O)=O`, the “%Inh” value in [1] is recorded as 39%; in test [2], 0%; in [3], 0%; in [4], 14%; in [5], 36%; in test [6] it was 0%. Also, the “%Inh” value is recorded as 0% in [7]; 0% in test [8]; 0% in [9]; 0% in test [10]; 0% in test [11]; 22% in test [12]. Further, the “%Inh” value in test [13] is listed as 18%; in test [14], 0%; in test [15], 59%; in [16] it was 0%; in test [17], 58%; in test [18], 64%. Further, the “%Inh” value in test [19] and in test [20] was 0% throughout.
